Results: PubChem BioAssay (NCI)
Compounds without any hit were thinned out: in the full panel of roughly 83,000, 20% have a hit.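 Assay: single dose, 48 h. Readout: percent growth (0 = no net growth; negative = cell death). Active: <10.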 Values without a mark were called inactive. Active and inactive are the calls of the source.

Key:
Assay in all cases: NCI-60 one-dose screen, 48 h (100 = growth as untreated, 0 = no growth, -100 = all killed)
HCT-15 colon = conditions: 10 µM unless noted
HT29 colon = conditions: 10 µM unless noted
SNB-75 CNS = conditions: 10 µM unless noted
SNB-19 CNS = conditions: 10 µM unless noted
U251 CNS = conditions: 10 µM unless noted
PC-3 prostate = conditions: 10 µM unless noted
SK-MEL-5 melanoma = conditions: 10 µM unless noted
UACC-62 melanoma = conditions: 10 µM unless noted
LOX IMVI melanoma = conditions: 10 µM
SK-MEL-28 melanoma = conditions: 10 µM unless noted
SK-MEL-2 melanoma = conditions: 10 µM unless noted
EKVX NSCLC = conditions: 10 µM unless noted
SN12C renal = conditions: 10 µM unless noted
UO-31 renal = conditions: 10 µM unless noted
TK-10 renal = conditions: 10 µM unless noted
ACHN renal = conditions: 10 µM unless noted
CAKI-1 renal = conditions: 10 µM unless noted
A498 renal = conditions: 10 µM unless noted
CCRF-CEM leukemia = conditions: 10 µM unless noted
MOLT-4 leukemia = conditions: 10 µM unless noted

SMILES | growth (HCT-15 colon) | growth (HT29 colon) | growth (SNB-75 CNS) | growth (SNB-19 CNS) | growth (U251 CNS) | growth (PC-3 prostate) | growth (SK-MEL-5 melanoma) | growth (UACC-62 melanoma) | growth (LOX IMVI melanoma) | growth (SK-MEL-28 melanoma) | growth (SK-MEL-2 melanoma) | growth (EKVX NSCLC) | growth (SN12C renal) | growth (UO-31 renal) | growth (TK-10 renal) | growth (ACHN renal) | growth (CAKI-1 renal) | growth (A498 renal) | growth (CCRF-CEM leukemia) | growth (MOLT-4 leukemia)
Cc1cccc(-c2nc(Nc3cccc(S(N)(=O)=O)c3)c3ccccc3n2)c1 | 9.69% (active) | 38.4% | 80.3% | 51.4% | 36.3% | 39.8% | 56.5% | 49.9% | 7.14% (active) | 57.7% | 66.6% | 45.5% | 51.7% | 29.7% | 73.7% | 38.1% | 46.9% | 47.7% | 31.7% | 27.6%
Cc1cccc(Nc2nc3ccccc3nc2/C=C/c2ccc(F)cc2)c1 | 95.6% | 86.4% | 91.9% | 92.8% | 94% | 89.1% | 88% | 74.7% | 101% | 101% | 98.3% | 83.7% | 90.9% | 67.9% | 151% | 89.9% | 79.9% | 112% | 97.1% | 80.9%
O=C1c2c(c3c4cc(F)ccc4oc3c3[nH]c4ccc(Br)cc4c23)C(=O)N1O | 48.1% | 68.6% | -13.7% (active) | 14.2% | 18.5% | 20.2% | 6.06% (active) | 18.6% |  | 43.6% | 5.56% (active) | 76.5% | 19.2% | 9.04% (active) | 137% | -33.8% (active) | 21.9% | 119% | 9.46% (active) | 7.83% (active)
Cc1ccc(/C=C/c2n(Cc3ccc4ccccc4c3)c3ccccc3[n+]2Cc2ccc3ccccc3c2)cc1 | -86.2% (active) | -50.4% (active) | -88.3% (active) | -58.5% (active) | -42.1% (active) | -88.3% (active) | -100% (active) | -63.6% (active) | -87.9% (active) |  | -97.7% (active) | -95.7% (active) | -56.1% (active) | -96% (active) | -80% (active) | -96.1% (active) | -94.6% (active) | -82.5% (active) | -66.1% (active) | -25.9% (active)
OCC1(CCCc2ccccc2)CCCN(c2nccc3ccccc23)C1 (stereo unspecified) | 27.7% | 21.3% | 40.5% | 44.2% | 40.1% | 52.2% | -60% (active) | 38.7% | 35.8% |  | 30.7% | 23.4% | 44.4% | 26.9% | 50.1% | 51.8% | 38.6% | 63.3% | 49.2% | 32.3%
O=C(c1ccccc1)c1ccc2nc(-c3ccc(F)cc3)[nH]c2c1 | 23.4% | 63.6% | 82% | 75.2% | -26.5% (active) | 56.4% | 60.2% | 43.2% | 14.3% | 63.3% |  | 80.9% | 30.5% | 91.1% | 104% | 57.1% | 40.9% | 90.7% | 15.7% | 27.6%
C#CCOc1cc(N(CC)CC)ccc1C(C(=O)NC(C)(C)C)N(C(=O)C1CCc2cc(F)ccc2O1)c1ccccc1F (stereo unspecified) | 29.8% | 45.3% | 39.7% | 35.1% | 17.5% | 13.5% | 17.3% | 30.9% | -61.6% (active) | 63.9% | -39.4% (active) | 44.5% | 43.7% | 23.3% | 45% | 18.7% | 22.4% | 33.3% | 31.8% | 5.25% (active)
Cn1cc(-c2nnc(N)nc2-c2c[nH]c3ccc(Br)cc23)c2cc(Br)cnc21 | 22.4% | 16.6% | 32% | 65.5% | 62.4% | 38.5% | 68% | 46.3% | 58.7% | 43.6% |  | 64.3% | 63% | 42.4% | 37.7% | 61.3% | 33% | 39.4% | 28% | 11.7%
Cc1occc1C(=O)NN1C(=O)/C(=C/C=C/c2ccc([N+](=O)[O-])o2)SC1=S | -75.5% (active) | -57.2% (active) | -13.4% (active) | 12.6% | -92.7% (active) | 0.198% (active) | -96.7% (active) | -91.9% (active) | -95.9% (active) | -73.2% (active) |  | -52.1% (active) | -88.1% (active) | -96.3% (active) | -49.7% (active) | -100% (active) | -59.7% (active) | 95.3% | 0.965% (active) | 5.26% (active)
C#CCOc1cc(N(CC)CC)ccc1C(C(=O)NC(C)(C)C)N(C(=O)C1CCc2cc(F)ccc2O1)c1ccc(F)cc1 (stereo unspecified) | 44.6% | 61% | 60.5% | 41.6% | 37.9% | 17.6% | 33.9% | 35.5% | 42.3% | 66.7% | -24.7% (active) | 37.8% | 48.9% | 30.4% |  | 33.5% | 30.7% | 78.5% | 40.4% | 9.55% (active)
N#Cc1c(-c2cccc(Cl)c2Cl)cc(-c2ccc3ccccc3c2)[nH]c1=O | 69.6% | 121% | -12.7% (active) | 39.2% | 6.58% (active) | 44.4% | 85.7% | 76.2% |  | 92.8% | 126% | 49% | 19.1% | 24.6% | 48.9% | 40.8% | 47.2% | 87.5% | 38.3% | 71.5%
O=[N+]([O-])c1ccc(/C=C/c2nc3ccccc3n3c(=S)[nH]nc23)cc1 | 82.1% | 93.4% | 102% | 78.4% | 76.2% | 65.8% | 61.8% | 63.3% | 91.3% | 82.7% | 86.3% | 70.7% | 71.1% | 47.7% | 127% | 72.7% | 75.2% | 91.9% | 69.8% | 75.5%
Cc1ccc(S(=O)(=O)c2nc(S(=O)(=O)c3ccc(C)cc3)c(Cl)s2)cc1 | -87.6% (active) | -77.5% (active) | 108% | 81.4% | -38.5% (active) | 18% | 76.4% | 39.7% | -93% (active) | 29.4% | 42.5% | 0.151% (active) | -20.5% (active) | -6.4% (active) | -50.4% (active) | -92.3% (active) | -75.8% (active) | 122% | 5.23% (active) | 16.6%
COCOc1ccc2c(=O)c(C)c(C(=O)N[C@@H](Cc3ccccc3)C(O)C(=O)NCCc3ccc(OC)cc3)oc2c1 (stereo partly specified) | 102% | 113% | 125% | 96% | 106% | 110% | 99.4% | 102% |  | 124% | 118% | 111% | 95.2% | -20.1% (active) | 116% | 114% | 101% | 136% | 105% | 94.8%
COC(OC)C1=C(C)OC(N)=C(C#N)C12C(=O)Nc1ccccc12 (stereo unspecified) | 94.6% | 102% | 103% | 97% | 99.4% | 92.8% | 92.4% | 81.1% | 28.4% | 85% | 96.2% | 99.7% | 93.3% | 70.3% | 161% | 84.9% | 108% | 125% | 54.6% | 95.9%
CN(C)c1nc(NCCNS(=O)(=O)c2ccc(C3=Nc4c(N)nc(N)nc4NC(c4ccc(F)cc4)C3)cc2)nc(Nc2ccc(F)cc2)n1 (stereo unspecified) | 44.7% | 10% | 58.6% | 46.1% | 31.6% | 18.9% | 21.3% | 45.2% | -40% (active) | 55.4% | 58.7% | 47.5% | 42.7% | 82.9% | 65.9% | 77.1% | 64.4% | 53.3% | 8.67% (active) | 6.56% (active)
